Screens as filed in PubChem.
The list is not random: actives were taken first. Their share in the collection is about 3.4%.
ANO1 block: mouse TMEM16A channel inhibition, primary screen | HEK293 TMEM16A/YFP iodide influx fluorescence, ionomycin | 310,000 compounds, 1.2% hits | normalized B-score (activity score, 25-100; higher = stronger inhibition) at 10 µM | Q8BHY3 | AID 588511;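 active means ratio plate-corrected score three or more library SD toward inhibition, starting fluorescence score within five deviations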;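 further: score derived from kinetic fluorescence span divided by baseline fluorescence per well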
Target sequence (Q8BHY3 whole entry, looked up): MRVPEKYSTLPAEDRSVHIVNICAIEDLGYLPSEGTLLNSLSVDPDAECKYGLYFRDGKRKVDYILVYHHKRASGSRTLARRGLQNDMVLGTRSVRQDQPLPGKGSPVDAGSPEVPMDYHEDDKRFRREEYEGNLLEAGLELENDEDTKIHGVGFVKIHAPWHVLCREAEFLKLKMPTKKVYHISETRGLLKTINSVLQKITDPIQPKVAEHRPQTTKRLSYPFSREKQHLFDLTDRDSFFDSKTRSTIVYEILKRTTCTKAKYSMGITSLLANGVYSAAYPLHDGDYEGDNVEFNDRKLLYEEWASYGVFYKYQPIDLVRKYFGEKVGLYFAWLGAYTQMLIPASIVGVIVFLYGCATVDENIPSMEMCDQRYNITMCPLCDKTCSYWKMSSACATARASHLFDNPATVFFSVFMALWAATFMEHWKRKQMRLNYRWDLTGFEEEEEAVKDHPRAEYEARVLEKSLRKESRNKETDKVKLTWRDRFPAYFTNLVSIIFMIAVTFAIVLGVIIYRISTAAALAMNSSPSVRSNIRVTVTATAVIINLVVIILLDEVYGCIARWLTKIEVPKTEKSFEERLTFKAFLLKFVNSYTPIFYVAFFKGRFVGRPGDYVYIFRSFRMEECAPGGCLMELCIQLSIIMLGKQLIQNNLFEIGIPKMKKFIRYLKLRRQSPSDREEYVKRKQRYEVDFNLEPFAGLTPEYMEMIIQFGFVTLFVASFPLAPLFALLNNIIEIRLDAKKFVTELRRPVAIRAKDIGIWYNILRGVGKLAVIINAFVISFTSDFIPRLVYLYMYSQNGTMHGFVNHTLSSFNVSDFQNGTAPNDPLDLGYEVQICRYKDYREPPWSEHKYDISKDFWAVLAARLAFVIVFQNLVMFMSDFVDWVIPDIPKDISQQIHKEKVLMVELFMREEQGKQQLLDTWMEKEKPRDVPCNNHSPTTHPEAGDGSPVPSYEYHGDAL
MEKK2wt PB1 HTS: raises or lowers MEK5 binding to wildtype human MEKK2 PB1 domain | Q9Y2U5 | bead flow cytometry, Alexa488-MEK5 binding to MEKK2 WT; actives lie on both sides | binding response (% of control), % at 10 µM | 290,000 compounds, 1.1% hits; in the data active means binding response below about 67% or above about 130%
TMEM16A act: activates or potentiates the mouse TMEM16A chloride channel; Q8BHY3; HEK293 TMEM16A/YFP-H148Q/I152L, iodide quench fluorescence; hits give low values; B-score at 10 µM; 340,000 compounds, 0.3% hits;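 active means fluorescence-ratio B-score plate-corrected deviation score at least 3 library SD below zero, with starting fluorescence score within 5 deviations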;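 further: channel opened by trigger with iodide after compound preincubation; score built on the fluorescence ratio of max minus min over baseline; more negative score means more quench and so TMEM16A activation or potentiation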
MEKK3 PB1 HTS: raises or lowers MEK5 binding to the human MEKK3 PB1 domain | Q99759 | bead-based flow cytometry, Alexa488-MEK5 binding to MEKK3; actives lie on both sides; 0 = blocked by unlabeled MEK5, 100 = vehicle | binding response (% of control), % at 10 µM | 290,000 compounds, 1.4% hits;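 active means binding response more than 3 SD above or below the average of its plate-row segment, actives on both sides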;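 further: Alexa488 bead fluorescence after subtracting the streptavidin-only scavenger bead signal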
MEKK2 mut-MEK5: signal of MEK5 binding to mutant human MEKK2 PB1 domain; AID 1530; percent response, % at 10 µM; bead flow cytometry, Alexa488-MEK5 binding to MEKK2 mutant; 290,000 compounds, 0.35% hits; in the data active means percent response above about 24%, passing the limit was not always enough
NTR1 agonist: NTR1 (human) agonism; activation, % at 20 µM; P30989; NTR1-U2OS beta-arrestin-GFP spot imaging, agonist mode; AID 493036; 330,000 compounds, 0.17% hits;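 active means activation at or above 40% of the spot to cytoplasm intensity ratio, with at least 20 cells analyzed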;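 further: 0% = DMSO without peptide and 100% = 100 nM NTR1 peptide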
Starred values were filed as active, the others as inactive; i = inactive; . = no result given; [ ] = remark or other dose.

SMILES | ANO1 block | MEKK2wt PB1 HTS | TMEM16A act | MEKK3 PB1 HTS | MEKK2 mut-MEK5 | NTR1 agonist
COC(=O)C1=C(c2ccc(OC)c(OC)c2)C[C@@H]2CC[C@H]1N2C(=O)N1CCCC1 | . | . | i | . | . | -0.3
CCCCn1c(=O)c(C(=O)NCc2ccc(Cl)cc2)c(O)c2ccccc21 | i | 110.0 | i | 109.0 | 3.0 | 4.3
COC(=O)C1=C(C(=O)OC)C2OC1c1cc3ccccc3cc12 | . | . | -4.86* | . | . | .
Cc1nc2ccc(Cl)cc2c(=O)n1-c1ccccc1Cl | i | 106.0 | i | 102.0 | 1.0 | 0.3
COC(=O)C1=CO[C@@H](C)[C@@H]2CN3CC[C@]4(C(=O)Nc5ccccc54)[C@@H]3C[C@H]12 | i | 98.0 | i | 138.0* | 19.0 | -0.4
COc1ccc2[nH]c3c(c2c1)CCNC3C (stereo unspecified) | i | 111.0 | i | 103.0 | 6.0 | 1.6
COC1C(OC(=O)c2ccc(C)[nH]2)C(O)C(Oc2ccc3c(O)c(NC(=O)c4ccc(O)c(CC=C(C)C)c4)c(=O)oc3c2Cl)OC1(C)C (stereo unspecified) | 100* | 56.0 | i | 65.0 | 1.0 | 6.8
CN1CCN(c2nc3ccccn3c(=O)c2C=C2C(=O)N(C)C(=O)N(C)C2=O)CC1 | i | 111.0 | i | 135.0* | 1.0 | -0.4
CC/C(=C\C=C\[C@@H]1C=C[C@@H]2CCC[C@H]2[C@@H]1C(=O)c1ccc[nH]1)[C@@H]1O[C@@H]([C@@H](C)C(=O)O)CC[C@@H]1C | 100* | 87.0 | . | 81.0 | -2.0 | 5.9
CCC1C2CC3C4N(C)c5ccccc5C45CC(C2C5O)N3[C@@H]1O (stereo partly specified) | i | 101.0 | i | 101.0 | 1.0 | -0.5
C/C=C(\C)C(=O)OC1C(C)=C2C(C1OC(=O)CCCCC)C(C)(OC(C)=O)CC(OC(=O)CCC)C1(O)C2OC(=O)C1(C)O (stereo unspecified) | 100* | 95.0 | . | 104.0 | 1.0 | 25.5
CCC/C=N/O | . | . | i | . | . | 0.0
O=C(CCC(=O)N1C[C@H]2C[C@@H](C1)c1cccc(=O)n1C2)NCc1cccc(C(F)(F)F)c1 | i | 103.0 | i | 101.0 | 1.0 | 0.2
CC[C@H](C)[C@@H]1O[C@@]2(C=CC1C)CC1C[C@@H](CC=C(C)C(O[C@H]3CC(OC)C(O[C@H]4CC(OC)C(O)C(C)O4)C(C)O3)C(C)C=CC=C3CO[C@@H]4C(O)C(C)=C[C@@H](C(=O)O1)[C@]34O)O2 (stereo partly specified) | 25* | . | . | . | . | 24.1
CN1CN(c2ccccc2)C2(CCN(CCCSc3ccccc3NC(=O)/C=C/c3ccccc3)CC2)C1=O | . | . | i | . | . | .
CCCCNS(=O)(=O)c1ccc(OCC(=O)N2CCN(Cc3ccc4c(c3)OCO4)CC2)cc1 | i | 100.0 | -4.72* | 94.0 | -3.0 | 0.1
Cc1cc(=O)oc2cc(OCC(=O)N3CCN(C(C)c4ccccc4)CC3)c(Cl)cc12 (stereo unspecified) | . | . | -41.9* | . | . | 2.0
CCCCCn1c(=O)c(C(=O)NCc2ccncc2)c(O)c2ccccc21 | 25* | 107.0 | i | 105.0 | 9.0 | 1.6
O=C(c1ccc(Cl)cc1)C1CCCN(Cc2ccc3c(c2)OCCO3)C1 (stereo unspecified) | i | 108.0 | i | 104.0 | -9.0 | 2.2
O=C(Nc1nccs1)c1c(O)c2c(n(Cc3ccco3)c1=O)CCCC2 | i | -4.0* | i | 108.0 | 5.0 | 1.6
CCOc1cccc(=NC2CCCCC2)c2c(C)n(C)c(C)c12 | 100* | 113.0 | i | 106.0 | 9.0 | 11.0
[N-]=[N+]=NC1C[C@H](n2ccc(=O)[nH]c2=O)O[C@@H]1CO (stereo partly specified) | i | 86.0 | i | 86.0 | 4.0 | 0.4
CN1CCN(c2cc(N3CCCC3)c([N+](=O)[O-])cc2F)CC1 | i | 111.0 | i | 105.0 | 6.0 | -2.4
O=C(CN1CC=C(c2ccccc2)CC1)NC(=O)NC1CCCCC1 | i | 103.0 | i | 103.0 | 8.0 | -0.1
COc1ccc2c3c([nH]c2c1)C(C)NCC3 (stereo unspecified) | i | 1.0* | i | 94.0 | 48.0 | -3.8
SMILES | ANO1 block | MEKK2wt PB1 HTS | TMEM16A act | MEKK3 PB1 HTS | MEKK2 mut-MEK5 | NTR1 agonist
O=C1NC(=O)C(CCc2ccncc2)(CCc2ccncc2)C(=O)N1C1CCCCC1 | i | 87.0 | i | 94.0 | -14.0 | 0.8
Cc1ccc(-c2nc3ccc(C)cn3c2CC(=O)N(C)C)cc1 | i | 98.0 | i | 98.0 | -1.0 | -0.7
COC1CCC(OC2CC(C3(C)CCC4(CC(O)C(C)C(C(C)/C=C(\C)C(=O)C(C)CC(C)C(=O)O)O4)O3)OC3(OC(C4OC(O)(CO)C(C)CC4C)CC3C)C2C)OC1C (stereo unspecified) | . | . | -4.76* | . | . | .
CCCN(CC#CCOc1ccc(OC)cc1)CCC | i | 109.0 | -16.4* | 104.0 | 6.0 | -2.1
Fc1ccc(C(OCCN2CCCC2)c2ccc(F)cc2)cc1 | i | 107.0 | i | 99.0 | -1.0 | 1.8
Oc1cccc2nc3ccccc3nc12 | i | 93.0 | i | 94.0 | 3.0 | -1.8
CSc1ncc(/C=C2/C(=O)NC(=O)N(c3ccc(Cl)cc3)C2=O)cn1 | . | 97.0 | i | 101.0 | -12.0 | .
COC(=O)C1=C(c2ccc(S(C)(=O)=O)cc2)C[C@@H]2CC[C@H]1N2C(=O)NC1CCCCC1 | i | 101.0 | i | 102.0 | 2.0 | -0.1
Cc1cc(=O)oc2cc(OCC(=O)N3C[C@H]4C[C@@H](C3)c3cccc(=O)n3C4)c(Cl)cc12 | i | 105.0 | i | 99.0 | 3.0 | 2.9
CC1CCCC(C)N1/N=C/c1c[nH]c2ccc(Br)cc12 (stereo unspecified) | i | 131.0 | i | 97.0 | 26.0 | 8.3
CC[C@H]1C2C[C@H]3[C@@H]4N(C)c5ccccc5C45C[C@H](C2[C@H]5O)N3[C@@H]1O (stereo partly specified) | 100* | . | i | . | . | 0.1
CCN1CCN(c2cc(N3CCCC3)c(F)cc2[N+](=O)[O-])CC1 | i | 114.0 | i | 159.0* | 2.0 | -1.5
CC12Cc3cnoc3C=C1CCC1C2CCC2(C)C1CCC2(C)O (stereo unspecified) | . | . | i | . | . | .
COc1cc(/C=C/c2nc3ccccc3c(=O)n2-c2ccccc2O)ccc1O | i | 98.0 | i | 98.0 | 2.0 | 1.5
CC(C)(C)NC(=O)NC(=O)CN1CC=C(c2ccccc2)CC1 | i | 123.0 | i | 128.0 | 60.0* | 0.7
COc1cc(/C=C/c2nc3ccccc3c(=O)n2-c2cccc(O)c2)ccc1O | i | 107.0 | -5.23* | 120.0 | 18.0 | 9.7
CCCC[n+]1cc(=N)o[n-]1 | i | . | i | . | . | 0.6
